Measured values taken from PubChem BioAssay (NCATS).
Inconclusive results are not listed. A call without a number means that no potency is given here. The source made the active and inactive calls. The call rests on the fitted dose curve; in most records, active means well fitted curve in the direction sought with a large enough effect; inconclusive means small, poorly fitted or top-dose-only effect, or another doubt; inactive means no such curve, though single readings can be large; an effect the other way counts as inactive or inconclusive. Where a SMILES comes first, the peptide text is derived from it. Bridges are numbered along the chain shown (N, C = ends). [ ]: non-standard residue; d: D form. hArg = N=C(N)NCCCC[C@H](N)C(=O)O; Mpa = O=C(O)CCS

How the values were obtained:
[1] = target: Luciferin 4-monooxygenase (Photinus pyralis) (UniProt P08659); test: Biochemical firefly luciferase enzyme assay for NPC (AID 624030); further: nearly all actives have a fitted effect of over 70% in size; further: potency means the concentration at half of the fitted maximal effect
Summary of the method: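 Counter-screen for direct inhibition of the luciferase enzyme by approved-drug library compounds, run at 10 nM enzyme in 50 mM Tris acetate (final). Luminescence was read within 5 min of enzyme-buffer addition and normalized to PTC124 versus DMSO (0%).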

[2] = target: Voltage-gated inwardly rectifying potassium channel KCNH2 (Homo sapiens) (UniProt Q12809); test: qHTS Assay for Small Molecule Inhibitors of the Human hERG Channel Activity (AID 588834);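 further: U2OS cells transduced with hERG by BacMam; top concentration of the series differs between compounds; lower thallium flux fluorescence means stronger hERG block; nearly all actives have a fitted effect of over 50% in size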
Summary of the method: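 Cells were infected with hERG-BacMam virus for 4 hrs at room temperature, grown overnight, then seeded at 2000/well. After dye loading and roughly 10 min compound treatment, thallium influx was triggered and fluorescence recorded.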

[3] = S16 Schwann cell PMP22 intronic element firefly luciferase assay (AID 624032); further: nearly all actives have a fitted effect of over 30% in size; further: potency means the concentration at half of the fitted maximal effect
Summary of the method: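 Rat S16 Schwann cells stably carrying a PMP22 intronic element-driven Fluc reporter were seeded overnight, then exposed to compounds for 24 h at 37 °C. Luminescence was normalized to PTC124 (positive control) and DMSO (0% activity).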

[4] = S16 Schwann cell viability assay (CellTiter-Glo assay) (AID 624031);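 further: cellular ATP luminescence as a viability measure; series mostly up to about 58 µM; nearly all actives have a fitted effect of over 70% in size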
Summary of the method: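 Native S16 rat Schwann cells, 500-750 cells/well in DMEM with 10% FBS, dosed with compound after overnight culture and incubated 24h at 37 degree Celsius/5% CO2. Viability by CellTiter-Glo luminescence; % activity normalized to no-cell wells and DMSO-treated cells.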

Voltage-gated inwardly rectifying potassium channel KCNH2 (Homo sapiens), sequence (Q12809 whole entry, looked up): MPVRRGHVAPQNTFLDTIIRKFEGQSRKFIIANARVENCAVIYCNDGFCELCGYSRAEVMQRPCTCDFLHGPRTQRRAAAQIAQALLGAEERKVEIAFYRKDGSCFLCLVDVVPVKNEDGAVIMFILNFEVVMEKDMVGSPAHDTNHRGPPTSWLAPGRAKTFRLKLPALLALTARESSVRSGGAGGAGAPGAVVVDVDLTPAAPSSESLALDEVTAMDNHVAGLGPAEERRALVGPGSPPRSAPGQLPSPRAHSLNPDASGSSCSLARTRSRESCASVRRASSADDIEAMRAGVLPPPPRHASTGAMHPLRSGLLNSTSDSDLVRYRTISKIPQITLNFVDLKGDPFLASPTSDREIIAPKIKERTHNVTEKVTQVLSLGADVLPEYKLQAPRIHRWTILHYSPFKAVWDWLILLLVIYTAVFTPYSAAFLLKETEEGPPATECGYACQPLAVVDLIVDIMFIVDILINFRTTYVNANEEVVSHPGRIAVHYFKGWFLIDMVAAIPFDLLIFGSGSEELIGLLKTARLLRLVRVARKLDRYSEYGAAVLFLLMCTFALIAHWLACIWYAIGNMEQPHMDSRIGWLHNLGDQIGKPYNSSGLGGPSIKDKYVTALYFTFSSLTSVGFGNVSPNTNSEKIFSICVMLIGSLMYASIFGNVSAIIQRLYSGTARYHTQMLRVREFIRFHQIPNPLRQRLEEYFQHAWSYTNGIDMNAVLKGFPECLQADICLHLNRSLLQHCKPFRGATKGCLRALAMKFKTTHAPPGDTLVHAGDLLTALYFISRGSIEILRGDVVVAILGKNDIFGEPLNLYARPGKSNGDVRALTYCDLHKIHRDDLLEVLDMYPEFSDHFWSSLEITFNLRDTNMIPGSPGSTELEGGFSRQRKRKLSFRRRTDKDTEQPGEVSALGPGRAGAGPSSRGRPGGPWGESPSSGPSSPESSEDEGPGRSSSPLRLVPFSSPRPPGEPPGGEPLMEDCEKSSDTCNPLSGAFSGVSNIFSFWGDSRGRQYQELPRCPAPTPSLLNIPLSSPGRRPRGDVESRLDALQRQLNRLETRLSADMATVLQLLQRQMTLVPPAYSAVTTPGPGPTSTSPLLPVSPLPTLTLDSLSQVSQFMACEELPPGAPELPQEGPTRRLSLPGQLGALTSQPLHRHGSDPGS
Luciferin 4-monooxygenase (Photinus pyralis), sequence (P08659 whole entry, looked up): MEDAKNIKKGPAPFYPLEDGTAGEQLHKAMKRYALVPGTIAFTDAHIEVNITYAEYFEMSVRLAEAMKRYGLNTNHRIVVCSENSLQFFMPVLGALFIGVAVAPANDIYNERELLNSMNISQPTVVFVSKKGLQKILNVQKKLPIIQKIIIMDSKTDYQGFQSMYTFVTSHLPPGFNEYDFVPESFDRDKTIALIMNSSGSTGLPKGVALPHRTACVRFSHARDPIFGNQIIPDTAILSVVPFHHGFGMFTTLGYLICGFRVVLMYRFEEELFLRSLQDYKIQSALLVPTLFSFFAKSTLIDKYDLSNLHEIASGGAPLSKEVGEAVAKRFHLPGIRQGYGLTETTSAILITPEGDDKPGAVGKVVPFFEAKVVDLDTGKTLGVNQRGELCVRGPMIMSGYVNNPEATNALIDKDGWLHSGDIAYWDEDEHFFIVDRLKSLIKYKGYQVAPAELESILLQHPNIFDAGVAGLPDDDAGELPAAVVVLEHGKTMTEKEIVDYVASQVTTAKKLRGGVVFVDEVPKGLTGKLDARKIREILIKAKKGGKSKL

Row | SMILES | Potency [1] | Potency [2] | Potency [3] | outcome [4]
1 | CCCCCCCCCCOc1cc2c(=O)c(C(=O)OCC)c[nH]c2cc1OCC | inactive |  |  | 
2 | NC(=O)c1ccc([N+](=O)[O-])cc1Cl | inactive | inactive | inactive | 
3 | CCCCCC(C)N (configuration not stated) | inactive | inactive | inactive | inactive
4 | COc1ccc2cc(CCC(C)=O)ccc2c1 |  | inactive |  | inactive
5 | CCOC(=O)c1cccnc1 | inactive | inactive | inactive | 
6 | O=c1[nH]c2cc(C(F)(F)F)c(N3CCOCC3)cc2n(CP(=O)(O)O)c1=O | inactive |  | inactive | inactive
7 | O=C(Cn1ccnc1[N+](=O)[O-])NCc1ccccc1 | inactive |  | inactive | inactive
8 | CCc1cccc(CC)c1NC(=O)CN(CC(=O)O)CC(=O)O | inactive |  | inactive | 
9 | Cc1cccc(C)c1NC(=O)CC12CCCN1CCC2 | inactive |  | inactive | 
10 | Cc1cc(OI)c(C(C)C)cc1-c1cc(C(C)C)c(OI)cc1C | inactive |  | inactive | inactive
11 | Cc1cc(-n2nc3ccc(Cl)cc3n2)c(O)c(C(C)(C)C)c1 | inactive |  | inactive | inactive
12 | CCS(=O)(=O)CCn1c([N+](=O)[O-])cnc1C | inactive |  | inactive | 
13 | CC(=O)N(CC(O)CO)c1c(I)c(C(=O)NCC(O)CO)c(I)c(C(=O)NCC(O)CO)c1I (configuration not stated) | inactive |  | inactive | inactive
14 | O=C(O)Cn1c(C(=O)Nc2nc(-c3ccccc3Cl)cs2)cc2ccccc21 | 12.8 µM (active) |  | inactive | 
15 | NC(=O)CCCCC1CCSS1 (configuration not stated) | inactive |  | inactive | inactive
16 | CCCCCCCCCCC(CO)CCCCCCCC (configuration not stated) | inactive |  | inactive | inactive
17 | CN1C(C)(C)CCCC1(C)C | inactive |  | inactive | inactive
18 | Cc1c(I)c(=O)n(-c2ccccc2)n1C | inactive |  | inactive | inactive
19 | N[C@@H](Cc1ccc(O)cc1)C(=O)O | inactive |  | inactive | inactive
20 | O=C(CCBr)N1CCN(C(=O)CCBr)CC1 | inactive |  | inactive | inactive
21 | O=C(CN1CCNCC1)NC1CCCCC1 | inactive |  | inactive | inactive

Row | SMILES | Potency [1] | Potency [2] | Potency [3] | outcome [4]
22 | NC(=O)[C@@H]1CSSCCC(=O)N[C@@H](CCCCN=C(N)N)C(=O)NCC(=O)N[C@@H](CC(=O)O)C(=O)N[C@@H](Cc2c[nH]c3ccccc23)C(=O)N2CCC[C@H]2C(=O)N1 ([Mpa][hArg]GDWPC-NH2; disulfide 1-7) | inactive |  | inactive | inactive
23 | CC(C)CCOC(=O)c1ccc(N(C)C)cc1 | 6.42 µM (active) |  | inactive | 
24 | NC(N)=NCCN1CCCCCCC1 | inactive |  |  | inactive
25 | O=C1c2ccccc2S(=O)(=O)N1CCCCN1CCN(c2ncccn2)CC1 | inactive |  |  | inactive
26 | NS(=O)(=O)c1ccc(NC(=O)CCC(=O)O)cc1 | inactive |  | inactive | inactive
27 | Cc1cc(C)c(NC(=O)CN(CC(=O)O)CC(=O)O)c(C)c1Br | inactive |  | inactive | inactive
28 | CCOC(=O)[C@H](CCc1ccccc1)N[C@@H](C)C(=O)N1CCC[C@H]1C(=O)O | inactive |  | 0.0144 µM (active) | 
29 | CC(=O)N[C@@H](Cc1ccc(O)cc1)C(=O)O | inactive |  | inactive | inactive
30 | CN1CCN(C(=O)C2CCCCC2)CC1 | inactive |  | inactive | inactive
31 | O=C(O)COC(=O)Cc1ccccc1Nc1c(Cl)cccc1Cl | inactive |  | inactive | inactive
32 | c1ccc2[nH]ccc2c1 | inactive |  | inactive | inactive
33 | C[N+](C)(C)CC[N+]1(C)Cc2c(Cl)c(Cl)c(Cl)c(Cl)c2C1 | inactive |  | inactive | inactive
34 | COc1ccc(C(=O)N2CCN(CC(=O)N3CCOCC3)CC2)cc1 | inactive |  |  | inactive
35 | O=C(/C=C/c1ccccc1)OCc1ccccc1 |  |  |  | inactive
36 | CC1CCN(CCCC(=O)c2ccc(F)cc2)CC1 | inactive |  | inactive | 
37 | CCN(CC)CC1CCCCN1CC(=O)N1c2ccccc2C(=O)Nc2cccnc21 (configuration not stated) | inactive |  | inactive | inactive
38 | CN(C/C=C/C#CC(C)(C)C)Cc1cccc2ccccc12 | inactive |  |  | inactive
39 | CC(C)(C)C(=O)OCOC(=O)[C@@H]1N2C(=O)[C@@H](NC(=O)[C@H](N)c3ccccc3)[C@H]2SC1(C)C | inactive |  | inactive | inactive
40 | Cc1c(NC(=O)c2cccnc2)c(=O)n(-c2ccccc2)n1C | inactive |  | inactive | inactive
41 | COc1ccc(NS(=O)(=O)c2ccc(N)cc2)nn1 | inactive |  |  | inactive
